Test results from PubChem BioAssay (Tox21).
Results filed as inconclusive are left out. Where a call stands in place of a potency, no number is given. The source holds several records for some structures; these can differ, active in one and inactive in another. Active and inactive are the calls of the source. Unless noted, calls come from the whole dose curve.

Tested on: not listed separately
Test: qHTS assay to identify small molecule agonists of the estrogen related receptor signaling pathway with the pleiotropic PPARgamma coactivator (PGC) from Tox21 10K library (AID 1224842; active = well fitted activation curve with a large enough effect in the repeat runs; note: nearly all actives have a fitted effect of over 15% in size)
Details: PGC/ERR reporter cell line, luciferase ONE-Glo, 18 h; series mostly up to 92.4 µM; activation: at the top concentration
Method in brief: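 PGC/ERR reporter cells (NTP line) were seeded 2,000 per well, rested 6 h at 37 C/5% CO2, then pin-dosed with compounds in DMSO for 18 h at 37 C; luciferase read by One-Glo luminescence after 30 min at room temperature.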
In the case of `O=P(OC(CCl)CCl)(OC(CCl)CCl)OC(CCl)CCl`, the “activation” value is reported as -25.1% (inactive).
In the case of `Nc1ccccc1[N+](=O)[O-]`, the outcome is reported as “inactive”.
In the case of `CC(C)CC(=O)CC(C)C`, the outcome is reported as “inactive”.
In the case of `CCc1cccc(C)c1N`, the “activation” value is reported as -2.53% (inactive).
With `CCCCC(CC)COC(=O)CS` (stereo not drawn) the outcome was “inactive”.
In the case of `CCCCCCCCCCCCCCCO`, the outcome is reported as “inactive”.
For `COc1ccc(Nc2ccccc2)c(C)c1`, the outcome was “inactive”.
For `C[C@H]1C[C@@H]2[C@H]([C@@H](O)C[C@@]3(C)[C@H]2CC[C@]3(O)C(=O)CO)[C@@]2(C)C=CC(=O)C=C12`, the outcome was “inactive”.
For `C=C(C)C(=O)O[C@H]1C[C@@H]2CC[C@@]1(C)C2(C)C`, the outcome was “inactive”.
In the case of `CCCCC(CC)COC(=O)C(C#N)=C(c1ccccc1)c1ccccc1` (stereo not drawn), the outcome is reported as “inactive”.

Biological target: Thyrotropin receptor (Homo sapiens) (UniProt P16473)
Sequence (P16473 whole entry, looked up): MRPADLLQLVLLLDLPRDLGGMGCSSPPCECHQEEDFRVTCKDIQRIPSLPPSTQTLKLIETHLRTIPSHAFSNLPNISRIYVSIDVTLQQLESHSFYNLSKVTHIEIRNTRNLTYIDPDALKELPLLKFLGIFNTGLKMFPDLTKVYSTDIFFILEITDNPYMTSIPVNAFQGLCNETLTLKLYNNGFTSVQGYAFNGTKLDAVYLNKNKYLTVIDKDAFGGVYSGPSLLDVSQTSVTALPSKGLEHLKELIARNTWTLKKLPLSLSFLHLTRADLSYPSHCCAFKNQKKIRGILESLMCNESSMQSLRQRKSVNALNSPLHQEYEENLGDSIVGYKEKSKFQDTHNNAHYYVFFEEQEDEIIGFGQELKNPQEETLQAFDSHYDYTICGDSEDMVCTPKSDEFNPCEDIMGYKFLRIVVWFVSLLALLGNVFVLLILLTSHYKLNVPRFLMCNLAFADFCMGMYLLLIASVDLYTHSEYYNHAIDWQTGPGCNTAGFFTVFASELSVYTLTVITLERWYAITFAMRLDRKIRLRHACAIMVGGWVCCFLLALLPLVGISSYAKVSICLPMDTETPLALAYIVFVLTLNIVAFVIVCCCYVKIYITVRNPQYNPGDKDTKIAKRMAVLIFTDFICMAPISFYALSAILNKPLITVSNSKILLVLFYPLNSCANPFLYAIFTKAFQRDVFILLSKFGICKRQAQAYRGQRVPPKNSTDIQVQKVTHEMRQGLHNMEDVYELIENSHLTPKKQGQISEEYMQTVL
Test: qHTS assay to identify small molecule agonists of the thyroid stimulating hormone receptor (TSHR) signaling pathway (AID 1224843); note: nearly all actives have a fitted effect of over 45% in size; note: potency is the fitted concentration of half-maximal effect
Details: TSHR-HEK293 cells, cAMP HTRF, agonist mode, 30 min; series mostly up to 92.4 µM; activation: at the top concentration
Method in brief: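 Using 15 concentrations per compound in triplicate, cAMP production was monitored in TSHR-HEK293 cells after 30 min compound incubation at RT; HTRF reagents followed, with fluorescence intensity recorded after 1 h.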
With `CC1=CCC2CC1C2(C)C` (stereo not drawn) the Potency was “inactive”.
In the case of `O=S1(=O)CC=CC1`, the Potency is reported as “inactive”.
With `FC(F)(F)c1ccc(Cl)c(Cl)c1` the Potency was “inactive”.
In the case of `Nc1ccccc1[N+](=O)[O-]`, the Potency is reported as “inactive”.
For `CN(C)CCC(c1ccc(Cl)cc1)c1ccccn1` (stereo not drawn), the “activation” value was -13.5% (inactive).
With `CC(C)(C)[C@@H](O)[C@@H](Cc1ccc(Cl)cc1)n1cncn1` the Potency was “inactive”.
For `OCCOCCN1CCN(C2=Nc3ccccc3Sc3ccccc32)CC1`, the Potency was “inactive”.
In the case of `CC(O)COCC(C)O` (stereo not drawn), the Potency is reported as “inactive”.
With `c1ccc2scnc2c1` the “activation” value was -0.3% (inactive).
With `Cc1ccc2oc(=O)ccc2c1` the Potency was “inactive”.
With `CCc1cccc(C)c1N` the Potency was “inactive”.
With `CCCCC(CC)COC(=O)CS` (stereo not drawn) the Potency was “inactive”.
For `c1ccc(OCCOc2ccccc2)cc1`, the “activation” value was -21.5% (inactive).
With `CCCCCCCCCCCCCCCO` the Potency was “inactive”.
For `O=C(O)c1ccc2c(c1)C(=O)OC2=O`, the Potency was “inactive”.
With `COc1cc(Cc2cnc(N)nc2N)cc(OC)c1OC` the Potency was “inactive”.
In the case of `COc1ccc(Nc2ccccc2)c(C)c1`, the Potency is reported as “inactive”.
For `O=C(O)c1cc(C(=O)O)cc(S(=O)(=O)O)c1`, the Potency was “inactive”.
With `CCCCCCCCCC` the Potency was “inactive”.
For `CC(=O)CC(=O)Nc1ccccc1`, the Potency was 19.3 µM (active) and inactive.
For `Cc1cnc(C(=O)NCCc2ccc(S(=O)(=O)NC(=O)NC3CCCCC3)cc2)cn1`, the “activation” value was -0.312% [at 42.5 µM] (inactive).
In the case of `Cc1cc(C)c(C)cc1C`, the “activation” value is reported as 2.52% (inactive).
For `CCCCCCCCCCCCCCO`, the Potency was “inactive”.
In the case of `COc1ccc2cc([C@H](C)C(=O)O)ccc2c1`, the Potency is reported as “inactive”.
In the case of `C=C(C)C(=O)O[C@H]1C[C@@H]2CC[C@@]1(C)C2(C)C`, the Potency is reported as “inactive”.
With `Cc1ccc(S(N)(=O)=O)cc1` the Potency was “inactive”.
In the case of `C=CCOC(=O)c1ccccc1C(=O)OCC=C`, the Potency is reported as “inactive”.
In the case of `C#C[C@]1(O)CC[C@H]2[C@@H]3CCC4=CC(=O)CC[C@@H]4[C@H]3CC[C@@]21C`, the “activation” value is reported as 10.2% [at 42.5 µM] (inactive).
In the case of `O=S(=O)(O)c1ccc2ccccc2c1`, the Potency is reported as “inactive”.
For `CCCCC(CC)COC(=O)C(C#N)=C(c1ccccc1)c1ccccc1` (stereo not drawn), the “activation” value was -1.71% [at 42.5 µM] (inactive).

Tested on: not listed separately
Test: qHTS assay to identify small molecule agonists of the hypoxia (HIF-1) signaling pathway - cell viability counter screen (AID 1224844); note: nearly all actives have a fitted effect of over 50% in size; note: potency is the fitted concentration of half-maximal effect
Details: HRE-bla ME-180 viability, CellTiter-Glo luminescence, 17 h; series mostly up to 76.8 µM; activity change, negative = cytotoxicity: at the top concentration
Method in brief: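 Viability counter screen: HRE-bla ME-180 cells plated 5 hrs before compound addition, treated 17 hrs at 37C and 5% CO2, then CellTiter-Glo added after the FRET reporter read; luminescence after 30 min.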
For `CC1=CCC2CC1C2(C)C` (stereo not drawn), the Potency was “inactive”.
In the case of `O=S1(=O)CC=CC1`, the Potency is reported as “inactive”.
In the case of `FC(F)(F)c1ccc(Cl)c(Cl)c1`, the Potency is reported as “inactive”.
In the case of `Nc1ccccc1[N+](=O)[O-]`, the Potency is reported as “inactive”.
In the case of `CC(C)CC(=O)CC(C)C`, the Potency is reported as “inactive”.
In the case of `CC(c1cc2ccccc2s1)N(O)C(N)=O` (stereo not drawn), the Potency is reported as “inactive”.
In the case of `CN(C)CCC(c1ccc(Cl)cc1)c1ccccn1` (stereo not drawn), the “activity change, negative = cytotoxicity” value is reported as 6.4% (inactive).
In the case of `c1c[nH]cn1`, the Potency is reported as “inactive”.
For `CC(C)(C)[C@@H](O)[C@@H](Cc1ccc(Cl)cc1)n1cncn1`, the Potency was “inactive”.
In the case of `OCCOCCN1CCN(C2=Nc3ccccc3Sc3ccccc32)CC1`, the Potency is reported as “inactive”.
For `CC(O)COCC(C)O` (stereo not drawn), the Potency was “inactive”.
In the case of `c1ccc2scnc2c1`, the Potency is reported as “inactive”.
With `Cc1ccc2oc(=O)ccc2c1` the Potency was “inactive”.
In the case of `CCc1cccc(C)c1N`, the Potency is reported as “inactive”.
With `CCCCC(CC)COC(=O)CS` (stereo not drawn) the Potency was “inactive”.
For `c1ccc(OCCOc2ccccc2)cc1`, the Potency was “inactive”.
In the case of `CCCCCCCCCCCCCCCO`, the “activity change, negative = cytotoxicity” value is reported as 12% (inactive).
With `O=C(O)c1ccc2c(c1)C(=O)OC2=O` the Potency was “inactive”.
In the case of `COc1cc(Cc2cnc(N)nc2N)cc(OC)c1OC`, the Potency is reported as “inactive”.
In the case of `COc1ccc(Nc2ccccc2)c(C)c1`, the Potency is reported as “inactive”.
For `CCN(CC)CCCC(C)Nc1ccnc2cc(Cl)ccc12` (stereo not drawn), the activity change, negative = cytotoxicity was -3.66% [at 15.8 µM] (inactive).
For `O=C(O)c1cc(C(=O)O)cc(S(=O)(=O)O)c1`, the Potency was “inactive”.
With `CCCCCCCCCC` the Potency was “inactive”.
In the case of `CC(=O)CC(=O)Nc1ccccc1`, the Potency is reported as “inactive”.
For `Cc1cnc(C(=O)NCCc2ccc(S(=O)(=O)NC(=O)NC3CCCCC3)cc2)cn1`, the Potency was “inactive”.
With `Cc1cc(C)c(C)cc1C` the Potency was “inactive”.
In the case of `C[C@H]1C[C@@H]2[C@H]([C@@H](O)C[C@@]3(C)[C@H]2CC[C@]3(O)C(=O)CO)[C@@]2(C)C=CC(=O)C=C12`, the “activity change, negative = cytotoxicity” value is reported as -10.5% [at 35.3 µM] (inactive).
For `CCCCCCCCCCCCCCO`, the Potency was “inactive”.
In the case of `CCCSc1ccc2nc(NC(=O)OC)[nH]c2c1`, the “activity change, negative = cytotoxicity” value is reported as 4.87% (inactive).
In the case of `COc1ccc2cc([C@H](C)C(=O)O)ccc2c1`, the Potency is reported as “inactive”.
With `C=C(C)C(=O)O[C@H]1C[C@@H]2CC[C@@]1(C)C2(C)C` the Potency was 1.94 µM (active) and inactive.
In the case of `Cc1ccc(S(N)(=O)=O)cc1`, the Potency is reported as “inactive”.
For `C=CCOC(=O)c1ccccc1C(=O)OCC=C`, the Potency was “inactive”.
With `C#C[C@]1(O)CC[C@H]2[C@@H]3CCC4=CC(=O)CC[C@@H]4[C@H]3CC[C@@]21C` the “activity change, negative = cytotoxicity” value was -23.6% (inactive).
For `OCc1cccnc1`, the Potency was “inactive”.
With `O=C(O)[C@H](O)[C@@H](O)[C@H](O)[C@H](O)CO` the Potency was “inactive”.
With `O=S(=O)(O)c1ccc2ccccc2c1` the “activity change, negative = cytotoxicity” value was 1.01% (inactive).
For `CCCCC(CC)COC(=O)C(C#N)=C(c1ccccc1)c1ccccc1` (stereo not drawn), the Potency was “inactive”.
